# Assay results published in PubChem BioAssay.
# Values without a mark were called inactive. The source made the active and inactive calls.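 Rule for the calls, unless noted: active = mean inhibition above 46.5%, the solvent-only control mean plus 3 SD; inactive = the rest.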
# How the values were obtained:
# [1] = system: transactivating tegument protein VP16 (Human herpesvirus 1); assay: compounds suppressing VP16-driven luciferase signal – cell-based, luminescence, single concentration, counter-screen for SRC2 inhibitor project (AID 652007; in the data active = inhibition above about 36%); conditions: cell-based VP16 transactivation luciferase reporter, at 8.9 µM, active compounds read high
# [2] = biological target: Nuclear receptor coactivator 2 (Homo sapiens) (UniProt Q15596); assay: inhibition of GAL4-SRC2 driven luciferase expression – cell-based, luminescence, HEK293, triplicate, confirmation (AID 652008); conditions: HEK293 GAL4-SRC2 luciferase reporter, at 8.9 µM, active compounds read high;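 note: 0% = DMSO-treated cells and 100% = Gossypol at 36 µM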
# Sequence of Nuclear receptor coactivator 2 (Homo sapiens) (Q15596 whole entry, looked up, the tested form may be a part): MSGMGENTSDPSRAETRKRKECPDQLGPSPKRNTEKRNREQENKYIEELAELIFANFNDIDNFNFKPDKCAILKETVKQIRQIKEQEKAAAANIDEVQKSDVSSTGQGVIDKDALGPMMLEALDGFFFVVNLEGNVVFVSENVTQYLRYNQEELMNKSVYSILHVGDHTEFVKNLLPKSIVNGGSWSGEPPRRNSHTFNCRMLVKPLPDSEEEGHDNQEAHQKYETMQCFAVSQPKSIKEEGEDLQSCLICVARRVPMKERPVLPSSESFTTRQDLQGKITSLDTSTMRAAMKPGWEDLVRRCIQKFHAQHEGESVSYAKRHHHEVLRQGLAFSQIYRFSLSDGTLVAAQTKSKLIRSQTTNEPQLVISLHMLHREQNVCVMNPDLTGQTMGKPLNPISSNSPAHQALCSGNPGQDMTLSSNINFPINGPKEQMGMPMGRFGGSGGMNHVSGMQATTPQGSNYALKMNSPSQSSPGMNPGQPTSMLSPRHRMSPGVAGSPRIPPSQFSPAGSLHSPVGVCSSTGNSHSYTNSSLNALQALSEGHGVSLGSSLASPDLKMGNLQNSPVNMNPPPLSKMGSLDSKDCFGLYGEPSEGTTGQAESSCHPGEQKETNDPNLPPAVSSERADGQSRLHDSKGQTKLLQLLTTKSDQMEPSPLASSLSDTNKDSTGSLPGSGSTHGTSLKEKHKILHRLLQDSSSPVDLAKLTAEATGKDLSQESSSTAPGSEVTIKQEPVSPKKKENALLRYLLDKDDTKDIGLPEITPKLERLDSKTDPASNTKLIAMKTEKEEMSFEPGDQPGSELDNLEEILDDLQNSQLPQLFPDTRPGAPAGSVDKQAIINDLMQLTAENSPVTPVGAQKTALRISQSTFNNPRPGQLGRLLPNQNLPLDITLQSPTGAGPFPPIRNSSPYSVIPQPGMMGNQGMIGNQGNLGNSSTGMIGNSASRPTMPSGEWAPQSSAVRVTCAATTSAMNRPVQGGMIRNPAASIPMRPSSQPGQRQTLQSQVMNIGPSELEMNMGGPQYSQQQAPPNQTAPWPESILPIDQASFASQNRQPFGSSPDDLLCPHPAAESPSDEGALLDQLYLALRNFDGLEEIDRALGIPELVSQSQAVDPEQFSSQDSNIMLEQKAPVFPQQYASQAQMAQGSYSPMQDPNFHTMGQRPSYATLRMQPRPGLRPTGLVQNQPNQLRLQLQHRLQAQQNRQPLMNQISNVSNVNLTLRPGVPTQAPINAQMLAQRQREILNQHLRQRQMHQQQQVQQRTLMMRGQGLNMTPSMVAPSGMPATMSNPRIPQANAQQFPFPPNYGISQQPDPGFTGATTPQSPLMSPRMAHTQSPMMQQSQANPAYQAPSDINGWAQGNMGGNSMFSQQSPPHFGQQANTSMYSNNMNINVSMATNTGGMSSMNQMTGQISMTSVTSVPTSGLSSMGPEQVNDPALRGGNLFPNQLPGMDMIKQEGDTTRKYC
Structure (SMILES),inhibition [1],inhibition [2]
CCn1cc(S(=O)(=O)Nc2ccc3c(c2)OCCO3)cn1,-3.8%,48.4% (active)
COc1ccccc1/C=C/C1(C(=O)NC2CCCC2)CC(=O)N1c1ccc(F)cc1 (stereo unspecified),19.7%,49.2% (active)
Cc1csc2ncnc(N3CCN(C(=O)Nc4ccc(OC(F)(F)F)cc4)CC3)c12,1.45%,26.6%
Cc1ccc(Cn2ccc(=O)c(OCc3c(Cl)cccc3Cl)c2C)cc1,11.9%,13.3%
N#Cc1c(N)nc2c(c1N)CC(C(F)(F)F)O2 (stereo unspecified),-1.62%,12%
CC(C)N=C(NS(=O)(=O)c1ccccc1)C(Cl)(Cl)Cl,7.46%,28.2%
NCCOc1ccc(C2CCCCC2)cc1,-53.7%,23%
Cc1ccc(S(=O)(=O)N2[C@@H](c3ccc4c(c3)OCO4)C(C(=O)O)=C[C@H]2C(C)(C)C)cc1,-12.9%,1.95%
c1ccc(CCNc2ncnc3scc(C4COc5ccccc5O4)c23)cc1 (stereo unspecified),-8.4%,-10.3%
CCOc1ccc(-c2cc(CCCC(=O)NCCc3ccc(OC)c(OC)c3OC)no2)cc1,12.8%,34.7%
Cc1cc(C)c2c3c(sc2n1)C(=O)N(c1ccccc1C)CC(=O)N3,4.42%,5.22%
Cc1ccc(NC(=O)C2CCN(S(=O)(=O)c3ccc(N4CCCC4=O)cc3)CC2)cc1Cl,31%,46.4%
CCc1ccc(/C=C2\SC(=S)N(CCC(=O)Nc3cc(C)on3)C2=O)cc1,-41%,16.6%
CC(OC(=O)C1CCCCC1)C(=O)Nc1cccc([N+](=O)[O-])c1 (stereo unspecified),-0.78%,9.77%
N#Cc1ccc(-c2ccc(OCC(=O)Nc3cccnc3)cc2)cc1,-9.35%,52.6% (active)
Cc1ccc(C(=O)O/N=C(\N)c2ccccn2)cc1C,-29.9%,-24.9%
CCOc1ccc(NC(=S)NC(=O)/C=C/c2ccc(OC)cc2)c([N+](=O)[O-])c1,-22.3%,-19.4%
NC(=S)N1OC[C@@H]2COc3ccc4ccccc4c3[C@@H]21,2.09%,48.6% (active)
CC(C)(C)c1ccc(Oc2ccc(NC(=O)c3ccco3)cn2)cc1,30.6%,42.2%
N=c1c2c3c(sc2ncn1N)CCCCC3,2.99%,-23.5%
CCCCCc1ccc(-c2ccc(/C=C/C(=O)O)cc2)nc1,-23.1%,60.2% (active)
COc1ccc(N(C(=O)CCl)C(C(=O)NCCc2ccccc2)c2cccs2)cc1 (stereo unspecified),32.7%,58.1% (active)
CC(=O)N(Cc1ccc(F)cc1)C1=C(NCCc2ccccc2)C(=O)c2ccccc2C1=O,14.1%,20%
CC(C)C[C@@H]1Cc2[nH][nH]c(=O)c2[C@H](C(C)C)O1,-6.29%,-23.6%

Structure (SMILES),inhibition [1],inhibition [2]
O=[N+]([O-])c1cc(Br)c(Nc2ccccc2)c([N+](=O)[O-])c1,-21.9%,-12.5%
CCOc1cc(/C=C2/NC(=O)N(Cc3ccccc3F)C2=O)ccc1O,4.78%,30.1%
CC(NC(=O)CCc1nnc(-c2ccc(-c3ccccc3)cc2)o1)c1nc2ccccc2[nH]1 (stereo unspecified),15.2%,55.9% (active)
COc1cccc(Nc2nc(NCCO)c3ccccc3n2)c1,-14.1%,31.5%
Cc1ccc(CC2C(=O)N(c3cc(C)ccc3C)C(=O)C2C)cc1 (stereo unspecified),0.03%,9.44%
Cc1ccc(C)c(S(=O)(=O)N2CCN(C(=O)C3CCN(c4ncnc5sc(C)c(C)c45)CC3)CC2)c1,15.6%,38.6%
CN(C)c1ccc(C(C[N+](=O)[O-])c2c(N)n(C)c(=O)n(C)c2=O)c(F)c1C#N (stereo unspecified),6.34%,6.89%
CC(=O)Nc1cccc(-c2cc(NC(C)=O)c3ncc(-c4ccc(F)cc4)n3c2)c1,12%,2.54%
O=C(Nc1ccc2c(c1)OCCO2)NC1(C(F)(F)F)Oc2ccccc2O1,-12.8%,43.7%
CCOc1ccc(-c2cc(CCCC(=O)N3CCN(c4ccc(OC)cc4)CC3)no2)cc1,4.64%,18.6%
Cc1ccc(C)c(-c2nc3cc(N)ccc3o2)c1,36.8% (active),55% (active)
Cn1nnnc1Sc1ncnc2scc(-c3ccc(Cl)cc3)c12,18.1%,42.2%
Cc1cccc(C(=O)N2CCC(Cc3ccccc3)CC2)c1[N+](=O)[O-],14.4%,38.3%
FC(F)(F)c1cnc(NNC(=S)Nc2ccccc2)c(Cl)c1,10.3%,14%
CCOC(=O)Cc1ccc(NC(=O)c2ccc(C(C)(C)C)cc2)cc1,-47.1%,63.9% (active)
CCN(CC)c1ccc(/C=C/c2cc(-c3ccccc3)c3ccccc3n2)cc1,-11.2%,-13.1%
CC(C)CNC(=O)COC(=O)c1c2c(nc3ccccc13)CCC2,9.25%,11.4%
Cc1ccc(C(=O)Nc2ncc([N+](=O)[O-])s2)cc1,-7.15%,57.7% (active)
Cc1cccc(N(Cc2cc(=O)[nH]c3ccccc23)C(=O)CCl)c1,42.4% (active),83% (active)
Cc1ccc(NC(=O)c2nc(S(=O)(=O)Cc3ccccc3)ncc2Cl)cc1,56.5% (active),74.4% (active)
Cc1cc(C)c(C)c(N=Nc2nc3ccccc3n2C)c1C,-75.3%,49.7% (active)
Cc1cccc(C(=O)O/N=C(\N)c2ccccn2)c1,-73.6%,-81.6%
Cc1cc(C(=O)COC(=O)c2ccc(O)cc2O)c(C)n1-c1ccc(OC(F)F)cc1,12.6%,35.1%
COc1ccc(NC(=O)NCc2ccccc2F)cc1OC,-0.66%,-17.2%
